Measured values from the supplement of paper PMC5734697.

system: Caenorhabditis elegans; experiment: growth (movement index) relative to DMSO control, secondary screen (log2 fold change); higher = more growth (less anthelmintic activity); settings: 10 µM, 5 days, 20 °C, stage: L1 start
Experimental: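 C. elegans growth assay: synchronised L1 larvae (~20 per well) in S-complete medium with HB101 E. coli were grown in 96-well plates with Pathogen Box compound at 10 µM (1% DMSO) for 5 days at 20 °C. Motility/growth was quantified by whole-plate movie imaging (INVAPP/Paragon movement index). The score is the log2 fold change of the median movement of 5 replicate wells (on different plates) relative to DMSO-only wells. The secondary screen retested the top 20 hits with the same library material (n = 5, 10 µM).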

SMILES | growth (log2)
CCc1nn(C)c(C(=O)NCc2ccc(Oc3ccc(C)cc3)cc2)c1Cl | -10.6
CC1(C)OB(O)c2ccc(C3=NOC(c4cc(Cl)c(F)c(Cl)c4)(C(F)(F)F)C3)cc21 (configuration not stated) | -0.316
